Rows were chosen to be rich in hits. Some 1.4% of all compounds tested hit in one or more screens of this group.
3CLpro inhibitor: SARS-CoV 3CLpro protease inhibitors, primary screen, biochemical, quenched FRET; AID 1706, 2009; actives 0.14% (n = 290,000); inhibition, % at 6 µM; recombinant SARS-CoV 3CLpro, quenched FRET peptide cleavage; Replicase polyprotein 1ab (Severe acute respiratory syndrome coronavirus), P0C6X7; in the data active means inhibition above about 12%
VHR inh abs: VHR1 phosphatase inhibitors, primary screen, biochemical, absorbance, uHTS; inhibition, % at 13.3 µM; actives 0.52% (n = 290,000); Dual specificity protein phosphatase 3 (Homo sapiens), P51452; AID 1654, 2009; recombinant VHR phosphatase, pNPP absorbance; in the data active means inhibition above about 50%
Target sequence (P51452 whole entry, looked up): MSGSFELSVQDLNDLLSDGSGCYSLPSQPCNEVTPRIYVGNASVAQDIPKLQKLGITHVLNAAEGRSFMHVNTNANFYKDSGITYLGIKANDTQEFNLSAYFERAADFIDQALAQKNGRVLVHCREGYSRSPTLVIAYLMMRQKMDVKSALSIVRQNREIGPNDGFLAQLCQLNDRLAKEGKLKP
BJeLR viability: MLPCN primary cell-based screen for lethality selective to Ras in HRASV12 cells; BJeLR (HRASV12) viability, CellTiter-Glo ATP luminescence, 48 h; inhibition, % (test concentration not listed); actives 0.17% (n = 300,000); AID 1554, 2009; in the data active means inhibition above about 50%
MazEF act: activators of E. coli MazEF toxin-antitoxin RNase, primary screen, biochemical, fluorescence, uHTS | Endoribonuclease toxin MazF (Escherichia coli (strain K12)), P0AE70 | FAM/BHQ RNA-DNA oligo cleavage fluorescence, 5 h | activation, % at 20 µM | actives 0.32% (n = 350,000); in the data active means activation above about 50%
Target sequence (P0AE70 whole entry, looked up): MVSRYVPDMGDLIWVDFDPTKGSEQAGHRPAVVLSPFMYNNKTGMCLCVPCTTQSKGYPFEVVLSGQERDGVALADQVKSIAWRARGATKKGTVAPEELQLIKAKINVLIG
CCHF vOTU inh-1: CCHFV vOTU protease inhibitors, primary screen, biochemical, Pep-AMC substrate, fluorescence | inhibition, % at 11.5 µM | Crimean-Congo hemorrhagic fever virus L polyprotein viral ovarian tumor (vOTU) protease … | actives 0.55% (n = 370,000)
CCHF vOTU inh-2: CCHFV vOTU protease inhibitors, confirmation, biochemical, Pep-AMC substrate, fluorescence; shares compounds with CCHF vOTU inh-1; Recombinant CCHFV vOTU; inhibition, % at 11.5 µM; actives 17% (n = 1,900)
Large screens that a line does not name were inactive (follow-up assays come after a bar, where shown). Unless noted, no stated cut-off is given here; in the data, active means inhibition above about 30%; inactive means the rest.

O=C(NCc1ccc(Cl)cc1)C1CCCN(c2ncccn2)C1 (stereo not drawn)	none (no result: 3CLpro inhibitor, VHR inh abs, BJeLR viability, MazEF act)
COc1ccc(CNC(=O)C(c2ccncc2)N(C(=O)Cc2cccs2)c2ccccc2)cc1 (stereo not drawn)	none (no result: BJeLR viability)
CCCCNc1ccc2nsnc2c1[N+](=O)[O-]	CCHF vOTU inh-1 57 | CCHF vOTU inh-2 inactive
O=c1[nH]c(=O)n(-c2ccc(F)cc2)c(O)c1/C=C1\C=Nc2ccccc21	none
O=C(c1cc(Cl)ccc1F)N1CCCC(c2nc(-c3cccs3)no2)C1 (stereo not drawn)	none (no result: 3CLpro inhibitor, VHR inh abs, BJeLR viability, MazEF act)
Cc1ccc(C(=O)NCCN2C(=O)C3C4C=CC(C4)C3C2=O)cc1 (stereo not drawn)	none (no result: 3CLpro inhibitor, VHR inh abs, BJeLR viability, MazEF act)
C=CCN1C(=O)[C@H](CC(=O)NCc2ccccc2)[C@@]2(C(=O)OCC)CCCC=C12	none (no result: 3CLpro inhibitor, VHR inh abs, BJeLR viability, MazEF act)
Cc1ccc(-n2c(SCc3cccc(F)c3)nnc2-c2cccc(C)c2)cc1	none (no result: 3CLpro inhibitor, VHR inh abs, BJeLR viability, MazEF act)
COc1ccc2c(c1)Cc1sc(NC(=O)c3ccco3)nc1-2	CCHF vOTU inh-1 105 | CCHF vOTU inh-2 inactive
COc1c2c(c(OC)c3c1c(=O)c1ccccc1n3C)OCO2	CCHF vOTU inh-1 54 (no result: 3CLpro inhibitor, VHR inh abs, BJeLR viability) | CCHF vOTU inh-2 inactive
CCCOc1ccc(-c2csc3nc[nH]c(=O)c23)cc1	none
COCCCNC(=O)C[C@H]1C[C@@]2(C(=O)OC)C(=C[C@H](C3CCCC3)O[C@@H]2C)N(Cc2ccc(Cl)cc2Cl)C1=O	none (no result: 3CLpro inhibitor, VHR inh abs, BJeLR viability, MazEF act)
Cc1cc(C(=O)N/N=C/c2ccc3c(c2)OCO3)c(C)o1	none
CCCCNC(=O)c1cc(C)nc2ccccc12	none
C=CCn1c(CCNC(=O)c2cccs2)nnc1SCC(=O)c1ccc(Cl)cc1	none
CCCCNC(=O)C[C@H]1C[C@@]2(C(=O)OC)C(=C[C@H](COCc3ccccc3)O[C@@H]2C)N(CCc2ccc(OC)c(OC)c2)C1=O	none (no result: 3CLpro inhibitor, VHR inh abs, BJeLR viability, MazEF act)
Cn1nc(C(C)(C)C)cc1NC(=O)C1(C)CCN1C(=O)CC(c1ccccc1)c1ccccc1 (stereo not drawn)	CCHF vOTU inh-1 33 (no result: 3CLpro inhibitor, VHR inh abs, BJeLR viability, MazEF act) | CCHF vOTU inh-2 inactive
Cc1cc(C)cc(N(CC(=O)Nc2ccc(C(F)(F)F)cc2)S(=O)(=O)c2c(C)[nH]c(=O)[nH]c2=O)c1	CCHF vOTU inh-1 33 | CCHF vOTU inh-2 inactive
CCCCn1c(N)c(N(CC(C)C)C(=O)CSCC(=O)Nc2cccc(C)c2)c(=O)[nH]c1=O	CCHF vOTU inh-1 34 (no result: 3CLpro inhibitor, VHR inh abs) | CCHF vOTU inh-2 inactive
COc1cccc(-n2nnc3c(=O)n(Cc4cccc(F)c4)cnc32)c1	none
CC(NC1=CC(=O)c2cccnc2C1=O)C(O)c1ccccc1 (stereo not drawn)	CCHF vOTU inh-1 101 (no result: 3CLpro inhibitor, VHR inh abs, BJeLR viability) | CCHF vOTU inh-2 94
O=C1Nc2ccccc2-n2nnnc2C1N1CCN(c2ccc(C(F)(F)F)cc2[N+](=O)[O-])CC1 (stereo not drawn)	CCHF vOTU inh-1 32 (no result: 3CLpro inhibitor, VHR inh abs, BJeLR viability, MazEF act) | CCHF vOTU inh-2 inactive
O=C(CSc1nccc2ccccc12)N1CCN(c2ccccn2)CC1	CCHF vOTU inh-1 65 | CCHF vOTU inh-2 inactive
Cc1cc(-c2n[nH]c(=S)n2N=Cc2cccc(Oc3ccccc3)c2)n[nH]1	none (no result: 3CLpro inhibitor, VHR inh abs, BJeLR viability, MazEF act)
COc1ccc(-c2c(-c3ccccc3)c(C(=O)C(=O)NCCCN(C)C)n3ccc4cc(OC)c(OC)cc4c23)cc1OC	CCHF vOTU inh-1 33 | CCHF vOTU inh-2 inactive
Oc1ccc(NCc2cccc(OCc3ccccc3)c2)cc1	CCHF vOTU inh-1 73 | CCHF vOTU inh-2 inactive
O=C(NCc1ccc(OC(F)(F)F)cc1)C1CC(c2c(Cl)cccc2Cl)=NO1 (stereo not drawn)	CCHF vOTU inh-1 30 | CCHF vOTU inh-2 inactive
O=C1Nc2ccc([N+](=O)[O-])cc2C1(O)N1CCCCCC1 (stereo not drawn)	CCHF vOTU inh-1 30 | CCHF vOTU inh-2 inactive
Oc1ccc(NCc2cccc(OCc3ccc(F)cc3)c2)cc1	CCHF vOTU inh-1 89 (no result: BJeLR viability) | CCHF vOTU inh-2 inactive
Cc1cc(=O)n(C2CCS(=O)(=O)C2)[nH]1 (stereo not drawn)	CCHF vOTU inh-1 57 (no result: BJeLR viability) | CCHF vOTU inh-2 inactive
CC(C)NC(=O)N[C@H]1C[C@@H]2O[C@@H](CO)CC[C@@H]2O[C@@H]1CCc1ccc(-c2ccc(F)cc2)cc1	none (no result: 3CLpro inhibitor, VHR inh abs, BJeLR viability, MazEF act)
COc1cccc(NC(=O)CN(C)C(=O)c2cccnc2Nc2cccc(C(F)(F)F)c2)c1	none (no result: 3CLpro inhibitor, VHR inh abs, BJeLR viability, CCHF vOTU inh-1)
COc1cc(O)c(NC(C)=O)c2nonc12	CCHF vOTU inh-1 40 | CCHF vOTU inh-2 inactive
CC(C)Oc1ccc(S(=O)(=O)N2CCOCC2)cc1NC(=O)CN1C(=O)c2ccccc2C1=O	CCHF vOTU inh-1 36 (no result: 3CLpro inhibitor, VHR inh abs, BJeLR viability) | CCHF vOTU inh-2 inactive
CC12CCC3C(CCC4(O)CC(O)CCC34C=NO)C1(O)CCC2C1=COC(=O)C1 (stereo not drawn)	none (no result: 3CLpro inhibitor, VHR inh abs, BJeLR viability)
Cn1c(=O)c2cc(S(=O)(=O)N3CCN(c4ccccc4Cl)CC3)ccc2n(C)c1=O	none (no result: 3CLpro inhibitor, VHR inh abs, BJeLR viability, MazEF act)
COc1cccc(CCNc2ccc(N3C(=O)CC(C)C3=O)cc2[N+](=O)[O-])c1 (stereo not drawn)	none
NS(=O)(=O)c1ccc(N=Nc2ccc(=O)[nH]c2O)cc1	CCHF vOTU inh-1 32 | CCHF vOTU inh-2 inactive
O=[N+]([O-])c1cc(C(F)(F)F)ccc1NCCOc1ccccc1	none
CCCCN(CC(O)COc1cccc(C)c1)CC(O)COc1cccc(C)c1 (stereo not drawn)	CCHF vOTU inh-1 31 | CCHF vOTU inh-2 inactive
CCOC(=O)C(/C=C(\C#N)C(=O)OCC)=C(/N)N1CCN(c2ccccc2)CC1	CCHF vOTU inh-1 33 | CCHF vOTU inh-2 inactive
COc1cccc(CNS(=O)(=O)c2c(C(=O)N3CCCCCC3)c(C)n(C)c2C)c1	none
COc1cc(CCc2ccccc2)c(C(=O)O)c(O)c1C/C=C(/C)CCC=C(C)C	CCHF vOTU inh-1 36 (no result: 3CLpro inhibitor, VHR inh abs, BJeLR viability) | CCHF vOTU inh-2 47

From PubChem BioAssay
